Screening data: PubChem BioAssay, National Center for Advancing Translational Sciences (NCATS)
ALDH1A1 block: inhibitors of human aldehyde dehydrogenase 1A1; Purified ALDH1A1, NADH fluorescence, propionaldehyde substrate; Potency, µM (titrated, usually from 75.3 µM), hits mostly inhibitors; 7.3% of 220,000 active; active = well fitted inhibition curve with a large enough effect, not every such curve was filed as active; inconclusive = small, poorly fitted or top-dose-only effect, or another doubt; inactive = no such curve, though single readings can be large or run the other way
PNC inhibitor: blocks assembly of the perinucleolar compartment; AID 2417; PC3M PTB-GFP, PNC prevalence imaging, 16 h; active compounds read low; activity change (PNC), negative = inhibition, % at 10 µM; 3.1% of 140,000 active;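 active = readout at or below -70, meaning at least 70% loss of cells showing the perinucleolar compartment, a nuclear body marking cancer cells; inconclusive = readout between -30 and a set limit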
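Compounds are pinned in duplicate onto adhered PC3M cells stably expressing GFP-tagged PTB and incubated 16 h at 37 C. Cells are then fixed, nuclei stained with Hoechst, and PNC-positive cells counted.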
HPGD inh: inhibitors of human 15-hydroxyprostaglandin dehydrogenase (HPGD); P15428; purified HPGD, NADH fluorescence kinetic, PGE2 substrate; Potency, µM, most hits filed as inhibitors; 4.3% of 150,000 active; active = well fitted inhibition curve with a large enough effect, not every such curve was filed as active; inconclusive = small, poorly fitted or top-dose-only effect, or another doubt; inactive = no such curve, though single readings can be large or run the other way
Target sequence (P15428 whole entry, looked up): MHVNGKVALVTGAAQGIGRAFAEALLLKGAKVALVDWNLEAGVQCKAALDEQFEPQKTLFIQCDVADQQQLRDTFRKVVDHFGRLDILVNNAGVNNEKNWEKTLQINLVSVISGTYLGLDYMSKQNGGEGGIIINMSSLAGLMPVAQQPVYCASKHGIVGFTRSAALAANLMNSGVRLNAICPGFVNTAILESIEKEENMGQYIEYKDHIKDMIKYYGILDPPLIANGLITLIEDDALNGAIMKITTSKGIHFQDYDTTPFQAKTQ
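NADH formation kinetics: reaction with 30 uM PGE2 and 1 mM NAD+ (final), 20 nM enzyme, Tris-HCl pH 8 with Tween 20, after 15 min compound preincubation at room temperature. Fluorescence change, last versus first of five reads.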
GLA inh pH 4.5: blocks human alpha-galactosidase A at pH 4.5; P06280; purified enzyme, 4-MU-alpha-Gal fluorescence, pH 4.5; activity change, negative = inhibition, % at 105 µM; 230,000 tested, under 10 active
12-hLO inh: 12-hLO (ALOX12) enzyme inhibition | Potency, µM (highest dose often 57.1 µM), usual class: inhibitors | AID 1452 | purified 12-hLO, xylenol orange hydroperoxide absorbance | 0.12% of 150,000 active | P18054; note: nearly all actives have a fitted effect of over 55% in size
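Xylenol orange chromogenic assay: hydroperoxide from 12hLO oxidises Fe(II), giving red-shifted Fe(III)-XO absorbance. Conditions: 150 nM enzyme, 40 uM arachidonic acid, 25 mM Hepes pH 7.0, 0.01% Triton X-100, 30 min, room temperature.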
aGal spleen mod: alpha-galactosidase A (human) modulation; human spleen homogenate, 4MU-alpha-Gal fluorescence, 40 min; Potency, µM (titrated, usually from 80 µM), usual class: inhibitors; 0.008% of 240,000 active
Target sequence (P06280 32-429 limits assumed): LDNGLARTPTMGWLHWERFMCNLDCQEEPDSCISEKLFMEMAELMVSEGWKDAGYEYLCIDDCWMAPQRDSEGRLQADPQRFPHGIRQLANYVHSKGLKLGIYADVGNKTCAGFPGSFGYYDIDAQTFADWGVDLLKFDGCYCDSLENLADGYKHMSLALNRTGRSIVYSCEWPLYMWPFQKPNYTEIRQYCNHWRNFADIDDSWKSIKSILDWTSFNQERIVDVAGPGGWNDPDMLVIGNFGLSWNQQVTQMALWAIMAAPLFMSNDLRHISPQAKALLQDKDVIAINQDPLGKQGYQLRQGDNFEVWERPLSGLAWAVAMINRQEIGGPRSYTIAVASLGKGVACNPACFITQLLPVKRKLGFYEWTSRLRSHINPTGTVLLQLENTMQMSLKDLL
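Spleen homogenate 1 ug + cpd (titration) + 4-MU-alpha-D-galactopyranoside 1 mM; 37C 40 min; 50 mM citrate/phosphate pH 5.0, 0.01% Tween-20; stop pH 10; fluorescence 365/440; AC50 via Hill.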
Hits are given with their value; - = inactive; ? = inconclusive; . = no result given; [ ] = dose if it differs, or a comment. A selection: hits, their analogues and other compounds. The true share with any hit is near 10%. Unless noted, calls come from the whole dose curve; as a rule, active = well fitted curve in the direction sought with a large enough effect; inconclusive = small, poorly fitted or top-dose-only effect, or another doubt; inactive = no such curve, though single readings can be large; an effect the other way counts as inactive or inconclusive.

SMILES | ALDH1A1 block | PNC inhibitor | HPGD inh | GLA inh pH 4.5 | 12-hLO inh | aGal spleen mod
O=C(CSc1nccc(=O)[nH]1)c1ccco1 | - | . | . | - | . | -
Nc1nc(Nc2ccccc2)nc2c1ncn2[C@@H]1O[C@@H](CO)[C@H](O)[C@@H]1O | . | . | . | . | - | .
Cc1ccc(C(=O)C(C(=O)/C=C/c2ccccc2)=C2SCCCS2)cc1 | ? | - | - | - | - | -
COc1ccc(S(=O)(=O)N(CCc2ccccc2)CC(N)=O)cc1 | 7.94µM | . | . | - | . | -
Cc1ccc(NC(=O)CC2SC3=NCCCN3C2=O)c(C)c1 (centres undefined) | 1µM | - | - | - | - | -
O=S1(=O)CCN2C=Nc3sc4c(c3C2=N1)CCCC4 | 8.9µM | - | - | - | - | -
COc1ccc(Oc2c(C=O)c3ccccc3n2C)cc1 | - | - | 31.6µM | - | - | -
O=C(CCc1nc(-c2ccccc2)no1)NCCc1ccccc1 | - | - | - | - | - | -
O=C(CN1CCN(Cc2ccccc2Cl)CC1)N/N=C/c1ccco1 | . | . | . | - | . | -
O=P(CO)(Cc1ccccc1)Cc1ccccc1 | - | ? | 16µM | - | - | -
Cc1cnc(C(=O)Nc2cccc(-c3nnc4n3CCCCC4)c2)cn1 | - | - | 12.6µM | - | - | -
COc1nc(N/N=C/c2ccc(-c3ccccc3[N+](=O)[O-])o2)nc(N2CCOCC2)n1 | 8.9µM | - | - | - | - | -
COc1ccc(CN(C(=O)c2cccs2)C(C(=O)NC2CCCCC2)c2ccc3ncccc3c2)cc1 (centres undefined) | ? | - | - | - | - | -
C=CCn1c(O)c(C=Nc2ccccc2)sc1=S | ? | . | . | - | . | -
COc1ccccc1-c1nn2c(C3COc4ccccc4O3)nnc2s1 (centres undefined) | ? | ? | ? | - | - | -
COc1cccc2cc(C(=O)NCCC3=CCCCC3)c(=O)oc12 | 10µM | . | . | - | . | -
CC(=O)c1nc(N2C(=O)CC(Cc3ccccc3)C2=O)sc1C (centres undefined) | - | - | 28.2µM | - | - | -
Cc1ccn2c(CCc3nnc4cc(C)ccn34)nnc2c1 | -[13.5 µM] | . | - | . | -[11.4 µM] | .
CCOC(=O)c1ccc(N2CCN(C(C)=O)CC2)c(NC(=O)c2cccnc2)c1 | ? | . | . | - | . | -
Nc1ncnc2[nH]c(=O)[nH]c12 | - | . | - | - | - | -
CCOC(=O)c1cnc(N(C)C)nc1SC(=N)N | ? | . | - | . | -[11.4 µM] | .
CN(C)c1ccc(NC(=O)Cn2cc3c(n2)CCCC3)cc1 | - | - | - | - | - | -
CCN1CCCC1CN(Cc1cc2ccc(C)cc2[nH]c1=O)C(=S)Nc1ccc(OC)cc1OC (centres undefined) | 20µM | - | - | - | - | -
COc1ccc(NC(=O)CN2CCN(S(=O)(=O)c3ccc(Cl)cc3)CC2)cc1 | 19µM | - | - | - | - | -
COC(=O)C1(CC(C)C)C=C2C(=C(C)C(=O)C2C)CN1 (centres undefined) | ? | . | - | - | - | -
SMILES | ALDH1A1 block | PNC inhibitor | HPGD inh | GLA inh pH 4.5 | 12-hLO inh | aGal spleen mod
Cc1ccc(NC(=S)NC(NC(=O)c2ccco2)C(Cl)(Cl)Cl)cc1 (centres undefined) | 28µM | - | - | - | - | -
CC(C)Sc1nnc(NC(=O)c2ccco2)s1 | 14µM | . | . | - | . | -
CC(=O)N1CCN=C1SCc1ccccc1 | ? | - | - | - | - | -
O=C(CCc1ccc(S(=O)(=O)N2CCOCC2)cc1)N1CCN(Cc2ccc3c(c2)OCO3)CC1 | - | - | - | - | - | -
COc1ccc2[nH]cc(CCNc3ncncc3-c3ccccc3C(F)(F)F)c2c1 | - | . | . | . | . | -
O=C(c1ccco1)N(Cc1cccc([N+](=O)[O-])c1)c1ccc(Br)cc1 | 22µM | . | . | ? | . | -
C=CCn1c(SCC(=O)NCc2ccco2)nnc1-c1ccc2ccccc2n1 | ? | - | 16µM | - | - | -
Nc1sc(-c2ccccc2)cc1C(=O)N/N=C/c1ccc(Cl)cc1 | . | . | . | - | . | -
CC(=O)c1ccc(NC(=O)/C(=C\c2cccs2)NC(=O)c2ccco2)cc1 | - | . | . | - | . | -
S=C(Nc1ccccc1)NC1CCN(Cc2ccccc2)CC1 | 14.1µM | . | . | - | . | -
C=CCn1c(SCn2nnc3ccccc3c2=O)nnc1-c1ccc(Br)cc1 | - | -84 | - | - | - | -
O=C(CSc1nc2cc(S(=O)(=O)N3CCOCC3)ccc2o1)NC1CCCc2ccccc21 (centres undefined) | 2.24µM | ? | 8.91µM | - | - | -
Cc1cc(O)ccc1N/C=C1\CCCC1=O | 13µM | - | ? | - | - | -
CC(=O)N1CCC(N(CCN2CCOCC2)C(=S)Nc2ccccc2C)CC1 | - | -112 | - | - | - | -
COc1ccc(Cn2nnc3c(=O)[nH]c(C(=O)NCCc4ccc(F)cc4)nc32)cc1OC | - | - | 3.2µM | - | - | -
O=C(CN1CCCN(S(=O)(=O)c2ccc(F)cc2)CC1)Nc1ccccc1Br | 28µM | - | - | - | - | -
CCc1nnc(NS(=O)(=O)c2ccc(NC(=S)Nc3ccc(F)cc3)cc2)s1 | ? | - | - | - | - | -
CCN=C1S/C(=C\c2ccc(O)c(OCC)c2)C(=O)N1CC | ? | - | - | - | - | -
O=C(CSc1ccsc1[N+](=O)[O-])Nc1cc(F)ccc1F | ? | . | . | - | . | -
O=C1C2C3C=CC(C3)C2C(=O)N1/N=C/c1cc(Br)cc([N+](=O)[O-])c1O (centres undefined) | ? | ? | - | - | - | -
O=C(CCn1cnc(-c2ccccc2)c1-c1ccccc1)N/N=C/c1ccccc1O | - | - | - | - | - | -
Cc1n[nH]c(C)c1C(=O)CC1(O)C(=O)N(Cc2ccccc2)c2ccc(Br)cc21 (centres undefined) | 10µM | ? | - | - | - | -
CC(=O)Nc1ccc(S(=O)(=O)Nc2ccc([N+](=O)[O-])cc2)cc1 | ? | . | 22µM | - | - | -
CN(C)c1ncc2ncc(=O)n(C)c2n1 | ? | . | ? | . | - | -
